# From PubChem BioAssay AID1626 (SRMLSC, 2009)
# The whole screen tested about 220,000 compounds, of which about 2,000 (0.91%) were called active. Another 2% or so got no clear call; they are omitted. Cut-off read from the data, not from the text of the source: inconclusive = inhibition above about 80% without an active follow-up result; inactive = below that; test concentration not stated here. Not all results are given here. Results with a measured potency or affinity are listed apart.
# Experiment: M. tuberculosis H37Rv growth inhibitors, H37Rv strain (AID 1626);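 note: bacteria incubated seven days before Alamar blue readout; 0% = bacteria only wells and 100% = bacteria with antibiotic wells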
# Conditions: hits give high values, concentration not given here
row,SMILES,inhibition
1,CCOC(=O)C1CCN(C(=O)COc2ccc(S(=O)(=O)N3CCCC3)cc2C)CC1,8.86% (inactive)
2,N/C(=N\c1nc2c(c(=O)[nH]1)CCCC2)Nc1ccc(Oc2ccccc2)cc1,18% (inactive)
3,Cn1c(=O)c2c(nc(CN3CCC(C(N)=O)CC3)n2Cc2c(Cl)cccc2Cl)n(C)c1=O,-2.69% (inactive)
4,O=C(/C=C/c1ccc(F)cc1)N1CCCN(C(=O)/C=C/c2ccc(F)cc2)CC1,10.8% (inactive)
5,Cc1ccc(/C=C/C(=O)N2CCN(c3ccc(F)cc3)CC2)o1,-2.28% (inactive)
6,CCOCCn1c(SCC)nc2c1c(=O)[nH]c(=O)n2C,-10.1% (inactive)
7,Cc1cc(C)n(-c2nc(O)cc(=O)[nH]2)n1,-5.24% (inactive)
8,COc1ccc(Nc2nc(C)cc(=O)[nH]2)cc1,-16.4% (inactive)
9,Cc1cc(C)n(-c2nnc(C)c(=O)[nH]2)n1,-3.09% (inactive)
10,Cc1cc(Nc2ccc(Cl)cc2)n(-c2cccc(Cl)c2)n1,4.87% (inactive)
11,Cc1cc(C)nc(-n2nc(C)c(Oc3ccccc3O)c2C)n1,-0.16% (inactive)
12,Cc1nn(-c2ccccn2)c(C)c1Oc1ccccc1O,7.63% (inactive)
13,Cc1ccc(OCC(=O)Nc2ccc(Cl)cc2C(=O)c2ccccc2)cc1,-2.12% (inactive)
14,CCOc1ccc(CNC(=S)N/N=C\c2ccc([N+](=O)[O-])cc2)cc1,2.73% (inactive)
15,O=C(NCC(c1ccco1)N1CCCCC1)C(c1ccccc1)c1ccccc1 (stereo not drawn),2.31% (inactive)
16,CC(Oc1ccc(Cl)cc1Cl)c1ccnc2nc(N3CCOCC3)nn12 (stereo not drawn),7.65% (inactive)
17,CCOc1ccccc1NC1c2ccccc2C(=O)N1Cc1ccco1 (stereo not drawn),11.3% (inactive)
18,O=C1c2ccccc2C(Nc2ccc(S(=O)(=O)N3CCCCC3)cc2)N1Cc1ccco1 (stereo not drawn),2.32% (inactive)
19,O=C1c2ccccc2C(Nc2ccc3nc(-c4cccnc4)[nH]c3c2)N1Cc1ccco1 (stereo not drawn),44% (inactive)
20,COc1ccc(NC2c3ccccc3C(=O)N2Cc2ccco2)cc1OC (stereo not drawn),8.29% (inactive)
21,CCOC(=O)CNC(=O)CSc1nnc(-c2ccc(OC)cc2)n1CC,-3.53% (inactive)
22,O=C(c1ccco1)N1CCN(Cc2nc(Cc3ccccc3)no2)CC1,-8.56% (inactive)
23,CCn1c(-c2ccccc2)ccc(C#N)c1=O,-9.1% (inactive)
24,C#CCn1c(-c2ccccc2)ccc(C#N)c1=O,8.84% (inactive)
25,CS(=O)(=O)N(CC(=O)Nc1cccc(Cl)c1Cl)c1ccccc1,-0.62% (inactive)

row,SMILES,inhibition
1,O=C(COC(=O)c1ccc(=O)[nH]c1)Nc1cccc(S(=O)(=O)N2CCOCC2)c1,9.81% (inactive)
2,CC1CCC/C(=N/NC(=O)c2ccccc2-n2cccc2)C1 (stereo not drawn),-3.77% (inactive)
3,COc1ccc(-n2c(C)cc(/C=C3\C(=O)NN(c4ccccc4)C3=O)c2C)cc1,12.4% (inactive)
4,CC(=O)N(Cc1nc2sc(C)c(C)c2c(=O)[nH]1)C1CCCC1,-8.34% (inactive)
5,Cc1sc2nc(CN(C(=O)NC3CCCCC3)C3CCCCC3)[nH]c(=O)c2c1C,3.17% (inactive)
6,O=C(Nc1ccncc1)c1ccc(NS(=O)(=O)c2cccc(F)c2)cc1,7.32% (inactive)
7,NC(N)=N/N=C/c1ccccc1,12.3% (inactive)
8,CCN(Cc1ccccc1)c1ccc(/C=N/N2CCOCC2)cc1,2.24% (inactive)
9,Cc1ccccc1CN1C[C@@H]2C[C@@H](c3cn[nH]c3-c3ccccc3)N3CCC[C@@]23C1=O,-6.92% (inactive)
10,O=C(Nc1ccn(Cc2c(F)c(F)cc(F)c2F)n1)c1ccc(COc2ccc(Cl)cc2Cl)o1,4.49% (inactive)
11,O=C(Nc1ccn(Cc2ccccc2F)n1)c1ccc(COc2cc(Cl)ccc2Cl)o1,10.4% (inactive)
12,O=C(c1ccc(F)cc1F)N1CCN(c2ncccn2)CC1,3.87% (inactive)
13,Cc1[nH]c2ccccc2c1/C=N/n1cnnc1,3.82% (inactive)
14,Cc1[nH]c2ccccc2c1/C=N/O,57.2% (inactive)
15,O=C(Nc1nc2ccccc2[nH]1)C1CCCC1,-2.34% (inactive)
16,N#CC(C(=O)CCN1C(=O)C2CC=CCC2C1=O)c1nc2ccccc2[nH]1 (stereo not drawn),-15.5% (inactive)
17,O=C(Nc1nc2ccccc2[nH]1)C1CC1,-2.55% (inactive)
18,N#CC(C(=O)C1CCCCC1)c1nc2ccccc2[nH]1 (stereo not drawn),56.9% (inactive)
19,O=C(c1ccc2c(c1)OCCO2)C1CCN(C(=O)c2ccc(F)c(F)c2)CC1,5.15% (inactive)
20,Cc1cc(C)c(C(=O)C[n+]2cccc(C(N)=O)c2)c(C)c1,-6.58% (inactive)
21,Cc1oc(-c2ccccc2)nc1C(=O)N1CCN(c2ccc(F)cc2)CC1,0.48% (inactive)
22,Cc1ccccc1-c1ccc(/C=C2/SC(N3CCOCC3)=NC2=O)o1,-0.65% (inactive)
23,O=C1N=C(N2CCOCC2)S/C1=C\c1ccc(-c2ccccc2Cl)o1,2.45% (inactive)
24,CS(=O)(=O)c1ccc2nc(NC(=O)C3CCCO3)sc2c1 (stereo not drawn),-7.03% (inactive)
25,COc1cc2nc(CN(C)Cc3nc4ccccc4c(=O)[nH]3)[nH]c(=O)c2cc1OC,-3.41% (inactive)

row,SMILES,inhibition
1,CSc1ccc(CN(C)Cc2nc3ccccc3c(=O)[nH]2)cc1,-5.14% (inactive)
2,CCN(Cc1nc2ccccc2c(=O)[nH]1)Cc1nc2cc(OC)c(OC)cc2c(=O)[nH]1,-5.3% (inactive)
3,CCN(Cc1cc(=O)n2ccsc2n1)Cc1nc2ccccc2c(=O)[nH]1,-0.5% (inactive)
4,Cc1nn(CC(=O)NC(C)c2ccccc2)c(=O)c2ccccc12 (stereo not drawn),-2.29% (inactive)
5,CC1Cc2ccccc2N1C(=O)CSc1nc2c(c(=O)n(C)c(=O)n2C)n1Cc1ccc(F)cc1 (stereo not drawn),-3.29% (inactive)
6,COCCn1c(NC(=S)NC(=O)C23CC4CC(CC(C4)C2)C3)cc(=O)[nH]c1=O,-0.61% (inactive)
7,COC(=O)c1cccc(-n2c(CCC(=O)O)ccc2-c2cccs2)c1,6.42% (inactive)
8,CCN(CC)c1ccc(N=Cc2ccccc2[N+](=O)[O-])cc1,15.5% (inactive)
9,CN(/N=C/c1ccc([N+](=O)[O-])o1)c1ccccc1,1.22% (inactive)
10,COc1cccc(CC2(CO)CCCN(C/C=C/c3ccccc3OC)C2)c1 (stereo not drawn),39.9% (inactive)
11,COc1ccc(/C=C/CN2CCCC(CO)(Cc3cccc(Cl)c3)C2)cc1 (stereo not drawn),2.62% (inactive)
12,NC(=S)NC1CC2C=CC1C2 (stereo not drawn),-6.06% (inactive)
13,CN1CCN(S(=O)(=O)c2cccc(C(=O)Nc3nccs3)c2)CC1,-4.26% (inactive)
14,O=C1NC(=O)/C(=C/c2cccc(O)c2)N1,8.98% (inactive)
15,O=C(COC(=O)Cc1ccccc1F)Nc1ccc(SC(F)F)cc1,91.8% (inactive)
16,O=C(Cc1ccccc1)Nc1ccc(SC(F)F)cc1,1.19% (inactive)
17,O=C(O)CC/C(=N/NC(=O)c1cccs1)c1ccccc1,7.05% (inactive)
18,COc1ccc(C[C@H]2CN3C(=NC[C@@H]3C)N2CCNC(=O)CCC2CCCCC2)cc1,-3.39% (inactive)
19,O=C(CCC1CCCCC1)NCCN1C2=NC[C@@H](Cc3ccccc3)N2C[C@H]1Cc1ccc(O)cc1,39.5% (inactive)
20,O=C(CCC1CCCCC1)NCCN1C2=NC[C@H](Cc3ccccc3)N2C[C@H]1Cc1ccc(O)cc1,9.81% (inactive)
21,COc1ccc(C[C@H]2CN3C(=NC[C@H]3C)N2CCNC(=O)CCC2CCCCC2)cc1,-3.43% (inactive)
22,NC(=O)c1nn(-c2ccccc2)nc1NC(=O)Cn1nnc(-c2ccccc2)n1,9.3% (inactive)
23,Cc1ccc(CS(=O)(=O)Cc2ccc(C(=O)NCc3cccs3)o2)cc1,3.64% (inactive)
24,CC(C)c1cccc(C(C)C)c1OCCCCN1CCCC1,10.1% (inactive)
25,O=C(CCn1cccc1)N1CCc2ccccc21,6.64% (inactive)

row,SMILES,inhibition
1,CC(C)c1ccc(NC(=O)COC(=O)C2=COCCO2)cc1,78.6% (inactive)
2,CCOC(=O)c1ccccc1NC(=O)COC(=O)C1=COCCO1,71.3% (inactive)
3,CC(C)(C)c1ccc(NC(=O)COC(=O)C2=COCCO2)cc1,74% (inactive)
4,Cc1ccc(NC(=O)COC(=O)C2=COCCO2)cc1,60.1% (inactive)
5,NS(=O)(=O)c1ccc(NS(=O)(=O)c2ccc(NC(=S)Nc3ccccc3)cc2)cc1,7.44% (inactive)
6,CC(=O)C1=C(C)NC(=O)CC1c1ccc(F)cc1 (stereo not drawn),-1.68% (inactive)
7,COc1cc([N+](=O)[O-])ccc1NC(=O)/C=C\C(=O)O,2.65% (inactive)
8,COc1ccc(CC(=O)Nc2ccccc2N2CCCCC2)cc1OC,6.94% (inactive)
9,Cn1cnnc1-c1cccc(NC(=O)c2cc(F)c(F)cc2Cl)c1,-5.29% (inactive)
10,O=C(NC1CCCC1)C(c1ccccc1)N(Cc1ccco1)C(=O)Cc1cccs1 (stereo not drawn),2.16% (inactive)
11,O=C(CCn1c(=O)[nH]c2ccccc2c1=O)Nc1ccccc1,-7.56% (inactive)
12,O=c1cc(C(F)(F)F)oc2c1ccc1ccccc12,-2.31% (inactive)
13,O=c1cc(C(F)F)oc2c1ccc1ccccc12,1.35% (inactive)
14,COc1ccc(C(=O)C2CCCN(C(=O)c3cccnc3SC)C2)c(C)c1 (stereo not drawn),-5.65% (inactive)
15,NS(=O)(=O)c1ccc(CCNCc2cccs2)cc1,1.78% (inactive)
16,COc1ccc(NC(=O)c2ccco2)cc1N,-14.7% (inactive)
17,CCOC(=O)C1C(=O)CC(C)(O)C(C(=O)OCC)C1c1ccc(SC)cc1 (stereo not drawn),9.27% (inactive)
18,COc1ccc(OC)c(C2CC(=O)N3CN(c4ccccc4)CSC3=C2C#N)c1 (stereo not drawn),0.68% (inactive)
19,COc1ccc(N2CSC3=C(C#N)C(c4cc(OC)c(OC)cc4OC)CC(=O)N3C2)c(OC)c1 (stereo not drawn),15% (inactive)
20,CCc1ccc(N2CSC3=C(C#N)C(c4cccs4)CC(=O)N3C2)cc1 (stereo not drawn),22.1% (inactive)
21,COc1ccc(N2CSC3=C(C#N)C(c4cc(OC)ccc4OC)CC(=O)N3C2)c(OC)c1 (stereo not drawn),-0.31% (inactive)
22,Cc1ccc(N2CSC3=C(C#N)C(c4cccs4)CC(=O)N3C2)cc1 (stereo not drawn),7.29% (inactive)
23,COc1cccc(C2CC(=O)N3CN(c4cccc(Cl)c4C)CSC3=C2C#N)c1OC (stereo not drawn),-1.72% (inactive)
